For 40 compounds, outcome and AC50 results are on record in PubChem BioAssay (EPA / NIEHS).

Active and inactive are the calls of the source. The calls were made as follows: active = hit-call score of the fitted dose curve at least 0.9, where 1 is the maximum; inactive = score below 0.9.

This test can be described thus: APR_HepG2_P-H2AX_72hr: Apredica 72-hour HepG2 Assay for H2AX Phosphorylation (AID 2282916). Particulars: imaging, actives raise or lower the signal. The protocol:
APR_HepG2_72hr is a cell-based, multiplexed-readout assay that uses HepG2, a human liver cell line, with measurements taken at 72 hours after chemical dosing in a 384-well plate.APR_HepG2_P-H2AX_72hr is one of 10 assay component(s) measured or calculated from the APR_HepG2_72hr assay. It is designed to make measurements of dna content, a form of viability reporter, as detected with fluorescence intensity signals by HCS Fluorescent Imaging technology.Data from the assay component APR_HepG2_P-H2AX_72hr was analyzed into 1 assay endpoint. This assay endpoint, APR_HepG2_P-H2AX_72hr, was analyzed with bidirectional fitting relative to DMSO as the negative control and baseline of activity. Using a type of viability reporter, measures of protein for gain or loss-of-signal activity can be used to understand the signaling at the pathway-level as they relate to the gene . Furthermore, this assay endpoint can be referred to as a primary readout, because this assay has produced multiple assay endpoints where this one serves a signaling function. To generalize the intended target to other relatable targets, this assay endpoint is annotated to the dna binding intended target family, where the subfamily is cellular response to DNA damage stimulus.
Cells were treated with dimethyl sulfoxide (DMSO) as a solvent control at a final concentration of 0.5% v/v or with compounds in DMSO with a resulting final DMSO concentration of 0.5% v/v. Compound treatment was done at concentrations of 0.39, 0.78, 1.56, 3.12, 6.24, 12.5, 25, 50, 100, and 200 uM in duplicate on each plate. Cells were treated with compounds for 1, 24, or 72 hr. Carbonyl […] m-chloro-phenylhydrazone (CCCP) and taxol were used as positive controls for mitochondrial function and cytoskeletal stability, respectively; DMSO served as the negative control for this experiment. Cells were fixed by the direct addition of 50 uL formaldehyde in Hank's Balanced Salt Solution (HBSS) to a final concentration of 3.7%. After incubation in the fixation medium for 30 min at room temperature (293-298 K), cells were rinsed twice with HBSS and treated with cell permeabilization buffer (16 uL of 0.5% Triton X-100) for 10 min at room temperature (293-298 K) before labeling. For mitochondrial membrane potential and mitochondrial measurements, pre-fixed cells were incubated with 50 uL of MitoTracker Red CMXRos (Invitrogen) at a concentration of 250 nM for 30 min before fixation. In the remaining cases, post-fixed cells were labeled by incubation with a multiplexed mixture of primary antibodies in HBSS for 60 min at room temperature (293-298 K) to detect immunoreactivity of c-Jun (1:500), phospho-histone H3 (1:100), phospho-histone H2A.x (1:200), p53 (1:400), alpha-tubulin (1:200) and Hoechst 33342 (2 ug/mL). Cells were labeled for multiplexed imaging on two separate plates: a) Hoechst 33342, MitoTracker Red, phospho-histone H3, and alpha-tubulin, and b) Hoechst 33342, phospho-histone H2A.x, and c-Jun. A final rinse with HBSS (50 uL) was performed before analysis. The primary and secondary antibodies for the proteins were phospho-histone H3 (rabbit anti-phospho-histone H3 and FITC-donkey anti-rabbit IgG), phospho-histone H2A.x (mouse anti-phospho-histone H2A.x and FITC-donkey anti-mouse IgG), c-Jun (rabbit anti-phospho-c-Jun and Cy3-donkey anti-rabbit IgG), p53 (sheep anti-p53 and Cy5-donkey anti-sheep IgG), alpha-tubulin (mouse anti-alpha-tubulin and Cy5-donkey anti-mouse IgG). These antibodies are available as the CellCiphr HepG2 assay kit (Millipore).Digital images of each well were captured using a Cellomics ArrayScan VTI (Thermo Scientific Cellomics) (0.8 NA objective, 0.63x optical coupler, and XF-93 filter set) at 20x magnification. The images were acquired using the autofocus feature of the ArrayScan instrument, which entails the following steps. First, the camera focuses on channel 1 (Hoechst 33342), where nuclei are identified. Second, a Z offset of 1 um is used for capturing mitochondria (MitoTracker Red). […]
In the case of `Cc1c(C(=O)O)c(O)cc2c1C(=O)c1c(O)c([C@@H]3O[C@H](CO)[C@@H](O)[C@H](O)[C@H]3O)c(O)c(O)c1C2=O`, the result was inactive.

`NCCO`: the call was inactive.

For the compound `CCCCCC(=O)O`, the compound was classed as inactive.

`CC=Cc1ccc(O)c(OC)c1`: the result was inactive.

With `CC(=O)C(C)=CC1C(C)=CCCC1(C)C` (stereo not given), the outcome was inactive.

Take `CCCCCCCCCCC`: the compound was called inactive.

As to `Nc1ccccc1N`, the AC50 – broadly, the midpoint of the concentration-response curve, whichever way the signal moves – is 38.8 µM (active).

Take `CCCCC(CC)COC(=O)CC(C(=O)OCC(CC)CCCC)S(=O)(=O)O` (stereo not given): the AC50 was 108 µM (active).

For the compound `Cc1ccc(C)c(C)c1`, the call was inactive.

For `COc1ccc2c(c1)c(CC(=O)O)c(C)n2C(=O)c1ccc(Cl)cc1`, the result was inactive.

Take `O=c1c(O)c(-c2ccc(O)c(O)c2)oc2cc(O)cc(O)c12`: the AC50 was 68.1 µM (active).

Consider `Nc1ccc(S(=O)(=O)c2ccc(N)cc2)cc1`, for which the compound was classed as inactive.

Turning to `COc1cc(-c2nc(NC(=O)c3cc4cc(C)cc(C)c4n3CC(=O)O)sc2CCC2CCCCC2)c(OC)cc1Cl`, the result was inactive.

Take `Oc1ccc2c(c1)OC[C@@H](N1CCC(O)(c3ccc(F)cc3)CC1)[C@H]2O`: the compound was classed as inactive.

`Cc1nc(C)nc(N2C[C@@H](C)N(c3ccnc([C@@H](C)O)n3)[C@@H](C)C2)n1`: the compound was called inactive.

`CCNc1cccc(C)c1`: the result was inactive.

Regarding `CCCCCCC(=O)OCC`, the compound was classed as inactive.

As for `CNC(=O)[C@H]1O[C@@H](n2cnc3c(NCc4cc(Cl)ccc4OCc4cc(C)no4)ncnc32)[C@H](O)[C@@H]1N`, the result was inactive.

With `O=c1[nH]cc(F)c(=O)[nH]1`, the result was inactive.

For the compound `C[Si]1(C)O[Si](C)(C)O[Si](C)(C)O[Si](C)(C)O1`, the result was inactive.

In the case of `COc1cc(C=O)ccc1O`, the call was inactive.

On to `Cc1cccc(C)c1O`, for which the compound was classed as inactive.

In the case of `Cc1ccc(C)c(O)c1C`, the result was inactive.

In the case of `Oc1ccc2ccccc2c1N=Nc1ccccc1`, the AC50 is 2.49 µM (active).

In the case of `CN[C@H]1CC[C@@H](c2ccc(Cl)c(Cl)c2)c2ccc(S(N)(=O)=O)cc21`, the AC50 was 100 µM (active).

Regarding `CCCCOC(=O)CCCCCCCCC(=O)OCCCC`, the compound was called inactive.

Turning to `COCCOCCOC`, the call was inactive.

With `c1cc(-c2ccncc2)ccn1`, the compound was called inactive.

Turning to `Cc1nc(-c2ccc3c(c2)CCN(CCC2CCC(NC(=O)/C=C/c4ccc(F)cc4)CC2)CC3)no1` (stereo not given), the half-maximal activity concentration (AC50) was 25.2 µM (active).

Regarding `Cc1cc(NC(=O)C(=O)O)cc(C)c1Oc1ccc(O)c2c1CCC2`, the compound was classed as inactive.

As to `CCCCCCCCCCCCCCCC`, the outcome was inactive.

On to `CCCCc1ccc2c(n1)[C@@H](c1ccc(OC)cc1C[C@H](C)C(=O)O)[C@H](C(=O)O)[C@H]2c1ccc2c(c1)OCO2`, for which the compound was called inactive.

Turning to `O=C(O)Cc1ccccc1Nc1c(Cl)cccc1Cl`, the compound was called inactive.

As for `COc1cc(S(=O)(=O)O)c(C)cc1N=Nc1c(O)ccc2cc(S(=O)(=O)O)ccc12`, the result was inactive.

On to `CC(=O)OCCOCCOCCOC(C)=O`, for which the call was inactive.

Take `CC(C)c1ccc(C(=O)N=C(N)N)cc1S(C)(=O)=O`: the call was inactive.

With `O=C(OCCCCCOC(=O)c1ccccc1)c1ccccc1`, the outcome was inactive.

On to `Cc1cccc(Nc2cc(Cl)nc(SCC(=O)O)n2)c1C`, for which the result was inactive.

Turning to `Clc1cc(Cl)c(Cl)cc1Cl`, the result was inactive.

In the case of `CC1(C)CC(N=C=O)CC(C)(CN=C=O)C1` (stereo not given), the AC50 is 101 µM (active).
